Experimental data as given in PubChem BioAssay AID1159580 (chemical genetic matrix, 2015).
Where “and” joins values, the source holds several entries; their conditions need not be identical. Identical values can stand only once. About 2,000 (36%) of roughly 5,500 compounds were called active. Another 18% or so got no clear call; they are omitted. No stated cut-off is given here; in the data, active means normalized growth mostly below about 0.91 (no sharp cut-off); inconclusive means no clear call, values can overlap the other calls; inactive means mostly above about 0.92. The list shows a part of the results.

Experiment: chemical genetic growth profiling, strain panel (AID 1159580);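 further: tested at 20 µM; growth read once vehicle control cultures reached saturation at 30 °C; 1 = growth at the plate median or of vehicle wells; lower values mean less growth of the strain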
Conditions: S. cerevisiae deletion strains, growth OD

Measured: normalized growth

CN[C@@H]1[C@H](O)[C@H](NC)[C@H]2O[C@@]3(O)C(=O)C[C@@H](C)O[C@H]3O[C@@H]2[C@H]1O
inactive: locus YAL013W, strain DEP1, hits give low values 1.01 | locus YAL021C, strain ccr4, hits give low values 0.982 | locus YAL026C, strain drs2, hits give low values 1 | locus YAL030W, strain snc1, hits give low values 1 | locus YBL061C, strain skt5, hits give low values 1.01 | locus YBR009C, strain hhf1, hits give low values 0.976 | locus YBR021W, strain FUR4, hits give low values 0.997 | locus YBR023C, strain chs3, hits give low values 1 | locus YBR171W, strain sec66, hits give low values 1.01 | locus YBR229C, strain ROT2, hits give low values 1.01 | locus YBR231C, strain swc5, hits give low values 1.01 | locus YBR279W, strain paf1, hits give low values 0.988 | locus YCL011C, strain gbp2, hits give low values 0.991 | locus YCL016C, strain dcc1, hits give low values 0.984 | locus YCL029C, strain bik1, hits give low values 1.03 | locus YCL061C, strain MRC1, hits give low values 1.02 | locus YCL069W, strain vba3, hits give low values 1 | locus YCR088W, strain abp1, hits give low values 1 | locus YDL005C, strain med2, hits give low values 1 | locus YDL035C, strain GPR1, hits give low values 1.02 | locus YDL040C, strain nat1, hits give low values 1.01 | locus YDL074C, strain BRE1, hits give low values 1.02 | locus YDL101C, strain DUN1, hits give low values 1.02 | locus YDL134C, strain PPH21, hits give low values 1.01 | locus YDL185W, strain tfp1, hits give low values 1.02 | locus YDL192W, strain arf1, hits give low values 1.02 | locus YDR001C, strain nth1, hits give low values 0.997 | locus YDR069C, strain doa4, hits give low values 1.02 | locus YDR101C, strain arx1, hits give low values 1.02 | locus YDR137W, strain rgp1, hits give low values 0.989 | locus YDR150W, strain NUM1, hits give low values 1.01 | locus YDR159W, strain sac3, hits give low values 0.969 | locus YDR162C, strain NBP2, hits give low values 1.03 | locus YDR195W, strain ref2 0.99 | locus YDR297W, strain sur2, hits give low values 1 | locus YDR318W, strain mcm21, hits give low values 1.03 | locus YDR334W, strain swr1, hits give low values 1 | locus YDR335W, strain msn5, hits give low values 1 | locus YDR388W, hits give low values 1.02 | locus YDR392W, strain spt3, hits give low values 0.956 | locus YDR502C, strain sam2, hits give low values 1.02 | locus YEL003W, strain gim4, hits give low values 1 | locus YEL037C, strain rad23, hits give low values 0.998 | locus YEL061C, strain CIN8 (second series), hits give low values 0.991 | locus YEL061C, strain CIN8, hits give low values 1.01 | locus YER015W, strain faa2, hits give low values 1 | locus YER016W, strain bim1, hits give low values 0.974 | locus YER110C, hits give low values 1.03 | locus YER111C, strain swi4, hits give low values 1.01 | locus YER155C, strain BEM2 (second series), hits give low values 1.04 | locus YER155C, strain BEM2, hits give low values 1.01 | locus YER167W, strain BCK2, hits give low values 1.02 | locus YFR010W, strain ubp6, hits give low values 1.02 | locus YGL078C, strain dbp3, hits give low values 1.02 | locus YGL086W, strain mad1, hits give low values 1.02 | locus YGL167C, strain pmr1, hits give low values 1.02 | locus YGL173C, strain kem1, hits give low values 1.03 | locus YGL227W, strain vid30, hits give low values 1.01 | locus YGL240W, strain doc1, hits give low values 1.03 | locus YGL248W, strain PDE1, hits give low values 1.02 | locus YGL253W, strain hxk2, hits give low values 0.973 | locus YGR078C, strain PAC10, hits give low values 1.02 | locus YGR135W, strain pre9, hits give low values 1.02 | locus YGR229C, strain SMI1, hits give low values 1.02 | locus YGR252W, strain gcn5, hits give low values 1.01 | locus YHR013C, strain ard1, hits give low values 0.993 | locus YHR027C, strain rpn1, hits give low values 0.993 | locus YHR030C, strain SLT2, hits give low values 1.02 and 0.968 | locus YHR079C, strain IRE1 (second series), hits give low values 1.03 | locus YHR079C, strain IRE1, hits give low values 0.953 | locus YHR094C, strain hxt1, hits give low values 1.02 | locus YHR129C, strain ARP1, hits give low values 1.01 | locus YHR142W, strain chs7, hits give low values 0.995 | locus YHR200W, strain rpn10, hits give low values 1 | locus YIL066C, strain RNR3, hits give low values 1.01 | locus YIL073C, strain SPO22, hits give low values 1.04 | locus YIL125W, strain kgd1, hits give low values 1.01 | locus YIR030C, strain dcg1, hits give low values 1.02 | locus YJL092W, strain hpr5, hits give low values 1.01 | locus YJL095W, strain BCK1 (second series), hits give low values 1.01 | locus YJL095W, strain BCK1, hits give low values 1.02 and 0.984 | locus YJL115W, strain asf1, hits give low values 0.998 | locus YJL129C, strain trk1, hits give low values 1.01 | locus YJL134W, strain LCB3, hits give low values 1.01 | locus YJL154C, strain vps35, hits give low values 0.991 | locus YJL164C, strain tpk1, hits give low values 0.987 | locus YJL166W, strain qcr8, hits give low values 1.02 | locus YJL168C, strain set2, hits give low values 1.02 | locus YJL187C, strain SWE1 (second series), hits give low values 1.02 | locus YJR043C, strain POL32, hits give low values 1.01 | locus YJR066W, strain TOR1, hits give low values 0.977
